These results are taken from PubChem BioAssay (NCATS).

A short description of assay [1]: qHTS profiling for inhibitors of Plasmodium falciparum (3D7) proliferation (AID 743322).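 Also: infected erythrocytes exposed to compound for 72 h before lysis; 100% = DMSO vehicle wells and 0% = 0.29 µM artemisinin.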 Particulars: P. falciparum 3D7 proliferation; at 28.7 µM (top of the series) unless noted. The essentials: (§1)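 Erythrocytes infected with P. falciparum (0.3% parasitemia, 2.5% hematocrit) incubated with compounds 72 h at 37 C, 5% CO2. Lysis with saponin/Triton buffer containing SYBR Green I, overnight at room temperature in the dark; DNA fluorescence (485/535 nm) normalised to 0.29 uM artemisinin and DMSO.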
On the technique in general: Quantitative high-throughput screening tests each substance at several concentrations.

The nature of assay [2]: qHTS profiling for inhibitors of Plasmodium falciparum (DD2) proliferation (AID 743323; call rule not given here). Particulars: lower = more inhibition; at 28.7 µM (top of the series) unless noted. The essentials: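 Parasite proliferation measured via DNA-dye fluorescence, as uninfected erythrocytes lack DNA. Cultures at 0.3% parasitemia and 2.5% hematocrit incubated 72 h with compound; signal scaled between vehicle and 0.29 uM artemisinin wells.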

A short description of assay [3]: qHTS profiling of the MIPE4 collection as inhibitors of Plasmodium falciparum (3D7) proliferation (AID 743344; call rule not given here). The settings on record: P. falciparum 3D7 in erythrocytes, SYBR Green DNA fluorescence, 72 h; at 28.5 µM (top of the series) unless noted. The essentials:
as §1

Assay [4] is described as follows: qHTS profiling of the MIPE4 collection as inhibitors of Plasmodium falciparum (DD2) proliferation (AID 743345; call rule not given here). Particulars: P. falciparum Dd2 in erythrocytes, SYBR Green DNA, 72 h; at 28.5 µM (top of the series) unless noted. In short, it runs like this:
as §1

Assay [5] can be described thus: qHTS profiling of the MIPE4 collection as inhibitors of Plasmodium falciparum (DD2) proliferation (Rep 2) (AID 743346; call rule not given here). The settings on record: P. falciparum Dd2 in erythrocytes, SYBR Green DNA, 72 h; at 28.5 µM (top of the series) unless noted. The essentials:
as §1

A short description of assay [6]: qHTS profiling of the MIPE4 collection as inhibitors of Plasmodium falciparum (HB3) proliferation (AID 743347; call rule not given here;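 also: plate controls were DMSO vehicle wells for no effect and artemisinin wells for full effect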). The settings on record: P. falciparum HB3 in erythrocytes, SYBR Green DNA, 72 h; at 28.5 µM (top of the series) unless noted. The essentials: as §1
The nature of assay [7]: High-throughput drug toxicity screening in the BPDCN cell line Gen2.2 (AID 1224824; call rule not given here;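 also: cells exposed to compounds for 48 h before reading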). Particulars: Gen2.2 BPDCN cells; at 45.8 µM (top of the series) unless noted. The essentials:
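Gen2.2 cells (500/well) in phenol red-free RPMI with 10% FBS were exposed to compounds for 48 h at 37 °C, 5% CO2. Viability was read by CellTiter-Glo luminescence and normalized to DMSO (100%) and 9.2 uM bortezomib (0%).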

A short description of assay [8]: High-throughput drug toxicity screening in the BPDCN cell line Cal-1 (AID 1224825; call rule not given here). Particulars: Cal-1 BPDCN cell viability, qHTS; at 45.8 µM (top of the series) unless noted. The essentials:
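500 Cal-1 cells/well, RPMI + glutamine + 10% FBS (phenol red-free); cpd added by pin tool; 48 h, 37C, 5% CO2; CTG 15 min RT, lumi read. Normalised: DMSO 100%, bortezomib 9.2 uM 0%.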

Assay [9] can be described thus: qHTS assay for measurement of the activity of small molecule inhibitors on Zika virus induced Caspase-3 activity in human iPSC derived neural progenitor cells (hNPCs) (AID 1224857). Also: % of control where 0% means no effect; nearly all actives have a fitted effect of over 65% in size. In short, it runs like this:
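Quantitative HTS format: human iPSC neural progenitors, 1 h compound pretreatment, ZIKV 2 FFU/cell for 6 h at 37 C. Percent inhibition derived from luminescent caspase-3/7 signal between uninfected and infected controls.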

Assay [10] is described as follows: qHTS assay for measurement of the activity of small molecule inhibitors on Zika virus induced Caspase-3 activity in human astrocytoma cells (AID 1224859).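 Also: plate controls were ZIKV-infected untreated cells for no effect and uninfected cells for full effect.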 In short, it runs like this: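 Readout is luminescence from Caspase-Glo 3/7 added after a 6 h ZIKV infection (2 FFU/cell) of compound-pretreated (1 h) SNB-19 cells; data expressed as % inhibition versus uninfected and infected wells.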

Assay [11] in a line: qHTS Screen of the MIPE 4.0 Collection Against Ewings Sarcoma (RDES) (AID 1259252). Also: potency is read from the fitted curve at half-maximal effect; nearly all actives have a fitted effect of over 35% in size. The essentials:
(§2)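 CellTiter-Glo luminescence after 48 h compound exposure (titration) gave viability; percent activity used DMSO-treated cells as no inhibition and medium-only wells as full inhibition. Cells grown in RPMI/5% FBS, dosed 4 h post-seeding.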

The nature of assay [12]: qHTS Screen of the MIPE 4.0 Collection Against Ewings Sarcoma (EW8) (AID 1259255). Also: nearly all actives have a fitted effect of over 35% in size. Also: potency is read from the fitted curve at half-maximal effect.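 As to viability: 100% = DMSO-treated cells and 0% = medium-only wells without cells.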 In short, it runs like this:
as §2

The nature of assay [13]: qHTS Assay for Identifying Gametocytocidal Compounds (AID 743244).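 Also: % is scaled to controls: 0 for no effect and ±100 for the full control effect; actives lower the fluorescent signal which means gametocytes are killed.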 The settings on record: P. falciparum 3D7 stage III-V gametocytes, alamarBlue, 72 h; max response: stronger effect = lower value. The essentials:
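A resazurin-based viability read-out was applied to mature P. falciparum gametocytes: 72 h compound treatment, then 24 h dye incubation, with falling fluorescence signalling gametocytocidal effect.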

A short description of assay [14]: qHTS Screen of the MIPE 4.0 Collection Against Ewings Sarcoma (TC71) (AID 1259253). Also: nearly all actives have a fitted effect of over 40% in size. Also: potency is read from the fitted curve at half-maximal effect. The essentials:
as §2

Values joined by “and” are separate entries in the source; they are usually repeats but may differ in a detail not shown here. Equal values may be shown once. Inconclusive results are not listed. Active and inactive are the calls of the source. Unless noted, calls follow the shape of the dose curve; as a rule, active = well fitted curve in the direction sought with a large enough effect; inconclusive = small, poorly fitted or top-dose-only effect, or another doubt; inactive = no such curve, though single readings can be large; an effect the other way counts as inactive or inconclusive.

Consider `COc1cc2c(N3CCN(C(=O)Nc4ccc(OC(C)C)cc4)CC3)ncnc2cc1OCCCN1CCCCC1`, for which the remaining parasite growth % (stronger effect = lower value) in [1] was -0.248%. The same compound displayed an activity, percent of control in assay [2] of 3.98%. Besides, the parasite growth, % of DMSO control in [3] is 4.84%. Further, in assay [4], the parasite growth remaining, % of DMSO control (lower = more inhibition) worked out at 8.31%. This compound also displayed a parasite growth, % of control (lower = inhibition) in [5] of 12%. The compound further gave a growth, % of control in [6] of 3.25%. Besides, the cell viability, % of control (lower = more cytotoxic) in [7] worked out at 7.51%. In [8], the viability (% of control) was found to be 11.3%. The Potency entry in assay [9] and in [10] was “inactive” throughout. For the same compound, the Potency in [11] is 26.4 µM (active); in assay [12] it was 23.5 µM (active).
In the case of `Cc1nccn1CC1CCc2c(c3ccccc3n2C)C1=O` (configuration not stated), the max response in [13] is -12.7% (inactive) and -3.64% (inactive). The compound further registered a parasite growth, % of DMSO control in [3] of 89.8%. This compound showed a parasite growth remaining, % of DMSO control (lower = more inhibition) in [4] of 80.4%. In assay [5], this compound returned a parasite growth, % of control (lower = inhibition) of 40.2%. This compound also showed a growth, % of control in assay [6] of 54.5%. In addition, the cell viability, % of control (lower = more cytotoxic) in assay [7] was 105%. In addition, the viability (% of control) in [8] was 92.7%. Moreover, the Potency entry in assay [9], in assay [10] and in assay [12] was “inactive” throughout. In addition, the Potency in assay [14] was 16.6 µM (active).
Regarding `CCC1=C(C)CN(C(=O)NCCc2ccc(S(=O)(=O)NC(=O)NC3CCC(C)CC3)cc2)C1=O` (configuration not stated), in assay [13], the max response was 36.8% (inactive). Further, the parasite growth, % of DMSO control in assay [3] was found to be 98.4%. The parasite growth remaining, % of DMSO control (lower = more inhibition) in assay [4] is 91.8%. In addition, in assay [5], the parasite growth, % of control (lower = inhibition) was 85.1%. In assay [6], this compound registered a growth, % of control of 99.4%. Further, the cell viability, % of control (lower = more cytotoxic) in assay [7] worked out at 114%. Moreover, the viability (% of control) in assay [8] was 118%. Further, the Potency entry in assay [9], in [10], in assay [14] and in assay [12] was “inactive” each time.
Regarding `O=C(NCC1CCCCN1)c1cc(OCC(F)(F)F)ccc1OCC(F)(F)F` (configuration not stated), the cell viability, % of control (lower = more cytotoxic) in assay [7] came out at 42.6%. In [8], the viability (% of control) stood at 12.9%. For the same compound, the Potency result in assay [9], in assay [10] and in [12] was “inactive” in each case.
As for `CN(C)[C@@H](CCOc1cccc2ccccc12)c1ccccc1`, the parasite growth, % of DMSO control in assay [3] was 18.8%. Further, in assay [4], the parasite growth remaining, % of DMSO control (lower = more inhibition) was 14.4%. In assay [6], this compound displayed a growth, % of control of 15.2%. Moreover, in assay [7], the cell viability, % of control (lower = more cytotoxic) stood at 165%. Moreover, the viability (% of control) in assay [8] worked out at 78.2%. Also, the Potency result in [9] and in assay [10] was “inactive” each time. Also, in [14], the Potency is 26.4 µM (active).
